According to paper PMC5540273 (PLoS ONE, 2017):

What was measured:
Details in all cases: concentration: 1 μM, replicates: in singlicate; n = 1
IKK-alpha = tested on: T1, IKK-alpha
T1 construct: gene CHUK

IKK-beta = tested on: T2, IKK-beta
T2 construct: gene IKBKB

IKK-epsilon = tested on: T3, IKK-epsilon
T3 construct: gene IKBKE

INSRR = tested on: INSRR
INSR = tested on: INSR
IRAK1 = tested on: IRAK1
IRAK3 = tested on: IRAK3
IRAK4 = tested on: IRAK4
ITK = tested on: ITK
[1] = tested on: JAK1(JH1domain-catalytic)
[2] = tested on: JAK1(JH2domain-pseudokinase)
[3] = tested on: JAK2(JH1domain-catalytic)
[4] = tested on: JAK3(JH1domain-catalytic)
JNK1 = tested on: T4, JNK1
T4 construct: gene MAPK8

JNK2 = tested on: T5, JNK2
T5 construct: gene MAPK9

JNK3 = tested on: T6, JNK3
T6 construct: gene MAPK10

KIT-autoinhibited = tested on: KIT-autoinhibited
KIT = tested on: KIT
LATS1 = tested on: LATS1
LATS2 = tested on: LATS2
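Further: KINOMEscan kinase panel screen.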

Compound	%Inh (IKK-alpha) [%]	%Inh (IKK-beta) [%]	%Inh (IKK-epsilon) [%]	%Inh (INSRR) [%]	%Inh (INSR) [%]	%Inh (IRAK1) [%]	%Inh (IRAK3) [%]	%Inh (IRAK4) [%]	%Inh (ITK) [%]	%Inh [1] [%]	%Inh [2] [%]	%Inh [3] [%]	%Inh [4] [%]	%Inh (JNK1) [%]	%Inh (JNK2) [%]	%Inh (JNK3) [%]	%Inh (KIT-autoinhibited) [%]	%Inh (KIT) [%]	%Inh (LATS1) [%]	%Inh (LATS2) [%]
COC(=O)Nc1nc2ccc(Oc3ccc(NC(=O)Nc4cc(C(F)(F)F)ccc4F)cc3)cc2n1C.Cl [GW692089]	77	18	0	0	0	18	0	0	0	3	0	22	0	2	37	0	5	100	0	0
Cl.c1ccc(-c2ccc3c(Nc4ccc5[nH]ncc5c4)ccnc3c2)nc1 [GW440137]	10	15	17	0	15	18	26	12	7	26	0	36	0	9	27	15	0	94.4	0	3
CC(C)(C)c1ccc2nccc(Nc3cccc(O)c3)c2c1 [GW856795]	31	0	0	0	0	0	0	0	19	0	0	36	35	32	23	15	9	26	10	0
CNC(=O)c1ccccc1Nc1nc(Nc2ccc(N3CCOCC3)cc2)ncc1Cl.Cl [GSK1576028]	85	78	74	98.6	95.5	100	99.7	99.6	99.9	97.6	99.9	99	100	100	100	100	10	92.4	32	92.1
COc1cccc(NC(=O)NC2CCN(c3ccnc(Nc4cc(OC)c(OC)c(OC)c4)n3)C2)c1 (stereo not shown) [GSK1379763]	0	6	12	0	0	73	86	27	25	0	29	88	0	28	27	39	17	98.5	0	13
CCS(=O)(=O)c1ccc(OC)c(Nc2nccc(-c3c(-c4cccc(NC(=O)c5c(F)cccc5F)c4)nn4ncccc34)n2)c1 [GSK326180]	27	27	13	21	45	28	1	29	5	20	0	0	0	32	68	46	0	32	0	2
COc1cccc(-c2ccc3c(NC(=O)C4CC4)n[nH]c3n2)c1 [SB-710903]	50	26	52	0	0	57	0	27	6	9	0	17	0	29	14	5	0	15	9	10
Oc1cc(Nc2ccnc3cc(I)ccc23)ccc1F [GW552771]	31	19	0	0	0	50	25	11	0	4	0	7	0	32	43	28	0	70	0	0
